Reference: PubChem BioAssay (NCATS)
Records with an inconclusive call do not appear. The source made the active and inactive calls. Calls come from the whole dose curve; as a rule, active = well fitted curve in the direction sought with a large enough effect; inconclusive = small, poorly fitted or top-dose-only effect, or another doubt; inactive = no such curve, though single readings can be large; an effect the other way counts as inactive or inconclusive.

Tested on: not listed separately
Assay: Inducers of the Endoplasmic Reticulum Stress Response (ERSR) in human glioma: Validation (AID 504836); note: 0% is about no effect
Details: human glioma cells, ER stress response reporter; series mostly up to 38.3 µM; activation: at the top concentration
Summary of the method: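 Stably transfected U87-MG human glioma cells carrying a GRP78-based luminescent sensor were seeded at 1000 cells/well, pin-dosed with compounds and incubated 16 h. Luciferase reagent was then added, and end-point luminescence was read after 10 min at room temperature.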

Row | SMILES | activation
1 | CCCCNC(=O)NS(=O)(=O)c1ccc(C)cc1 | -2.69% (inactive)
2 | CN/C(=C\[N+](=O)[O-])NCCSCc1ccc(CN(C)C)o1 | 0.197% (inactive)
3 | CN1CC(=O)N/C1=N/C(=O)Nc1cccc(Cl)c1 | -0.746% (inactive)
4 | Cc1cnc(C(=O)NCCc2ccc(S(=O)(=O)NC(=O)NC3CCCCC3)cc2)cn1 | -3.64% (inactive)
5 | Fc1ccc([C@@H]2CCNC[C@H]2COc2ccc3c(c2)OCO3)cc1 | -1.25% (inactive)
6 | CN(C)CC[C@@H](c1ccc(Br)cc1)c1ccccn1 | -4% (inactive)
7 | NS(=O)(=O)c1cc2c(cc1Cl)NC=NS2(=O)=O | 0.848% (inactive)
8 | O=C1CCC(N2C(=O)c3ccccc3C2=O)C(=O)N1 (configuration not stated) | -1.55% (inactive)
9 | O=NN(CCCl)C(=O)NCCCl | 1.26% (inactive)
10 | NC12CC3CC(CC(C3)C1)C2 | -0.889% (inactive)
11 | CC(C)(C(=O)O)c1ccc(C(O)CCCN2CCC(C(O)(c3ccccc3)c3ccccc3)CC2)cc1 (configuration not stated) | -0.403% (inactive)
12 | COc1cc2nc(N3CCN(C(=O)C4CCCO4)CC3)nc(N)c2cc1OC (configuration not stated) | 1.66% (inactive)
13 | CC1(C)NC(=O)N(c2ccc([N+](=O)[O-])c(C(F)(F)F)c2)C1=O | -5.72% (inactive)
14 | C[C@]12CC[C@@H]3c4ccc(O)cc4C[C@@H](CCCCCCCCCS(=O)CCCC(F)(F)C(F)(F)F)[C@H]3[C@@H]1CC[C@@H]2O (some centres not stated) | -1.16% (inactive)
15 | CC(C)NCC(O)c1ccc(O)c(O)c1 (configuration not stated) | -4.35% (inactive)
16 | N[C@@H]1CONC1=O | 0.346% (inactive)
17 | CCOC(=O)C1=C(C)NC(C)=C(C(=O)OC)C1c1cccc(Cl)c1Cl (configuration not stated) | 0.412% (inactive)
18 | CCCN(CCC)CCc1cccc2c1CC(=O)N2 | -0.323% (inactive)
19 | OCCN1CCN(CCCN2c3ccccc3Sc3ccc(Cl)cc32)CC1 | -1.56% (inactive)
20 | OCCN(CCO)c1nc(N2CCCCC2)c2nc(N(CCO)CCO)nc(N3CCCCC3)c2n1 | -3.53% (inactive)
21 | O=C(NCCN1CCOCC1)c1ccc(Cl)cc1 | -0.719% (inactive)
22 | N=c1nc(N2CCCCC2)cc(N)n1O | -3.66% (inactive)
23 | O=c1n(CCCN2CCN(c3cccc(Cl)c3)CC2)nc2ccccn12 | 0.597% (inactive)
24 | CC/C(=C(\c1ccccc1)c1ccc(OCCN(C)C)cc1)c1ccccc1 | -1.38% (inactive)
25 | Cc1ccccc1C(OCCN(C)C)c1ccccc1 (configuration not stated) | 0.754% (inactive)
26 | C[C@](N)(Cc1ccc(O)c(O)c1)C(=O)O | -3.3% (inactive)
27 | Oc1ccc(C2CNCCc3c2cc(O)c(O)c3Cl)cc1 (configuration not stated) | -1.93% (inactive)
28 | CNCCCC1c2ccccc2C=Cc2ccccc21 | -0.254% (inactive)
29 | NC[C@H](O)c1ccc(O)c(O)c1 | -3.09% (inactive)
30 | CC(=O)Nc1nnc(S(N)(=O)=O)s1 | -2.47% (inactive)

Molecular target: Ubiquitin carboxyl-terminal hydrolase 1 (Homo sapiens) (UniProt O94782)
Sequence (O94782 whole entry, looked up): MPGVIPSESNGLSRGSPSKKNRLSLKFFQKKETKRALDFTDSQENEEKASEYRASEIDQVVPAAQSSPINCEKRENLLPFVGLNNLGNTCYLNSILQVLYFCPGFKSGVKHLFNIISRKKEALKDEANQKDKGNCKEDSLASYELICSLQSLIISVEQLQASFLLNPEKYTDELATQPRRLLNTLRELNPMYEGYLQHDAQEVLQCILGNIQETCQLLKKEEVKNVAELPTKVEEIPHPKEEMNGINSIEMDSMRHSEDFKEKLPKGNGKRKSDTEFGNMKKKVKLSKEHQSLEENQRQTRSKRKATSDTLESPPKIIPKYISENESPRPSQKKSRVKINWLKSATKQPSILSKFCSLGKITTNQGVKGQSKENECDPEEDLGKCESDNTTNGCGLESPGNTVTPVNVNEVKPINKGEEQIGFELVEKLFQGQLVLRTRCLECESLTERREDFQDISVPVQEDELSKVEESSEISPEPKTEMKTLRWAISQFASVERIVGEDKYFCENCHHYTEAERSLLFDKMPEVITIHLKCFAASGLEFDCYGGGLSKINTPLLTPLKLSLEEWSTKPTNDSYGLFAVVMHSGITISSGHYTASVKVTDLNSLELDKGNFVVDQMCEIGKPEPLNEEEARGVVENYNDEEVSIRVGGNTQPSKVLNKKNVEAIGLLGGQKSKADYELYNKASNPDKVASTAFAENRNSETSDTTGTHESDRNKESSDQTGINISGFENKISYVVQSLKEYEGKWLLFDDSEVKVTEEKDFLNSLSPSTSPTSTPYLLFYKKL
Assay: Inhibitors of USP1/UAF1: Pilot qHTS (AID 504865);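 note: rhodamine fluorescence freed from ubiquitin-rhodamine substrate followed over time; top concentration of the series differs between compounds; % is set by controls: 0 for no effect and ±100 for the full control effect; nearly all actives have a fitted effect of over 35% in size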
Details: purified USP1/UAF1, Ub-rhodamine cleavage fluorescence; series mostly up to 114 µM; activity change, negative = inhibition: at the top concentration
Summary of the method: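 1nM USP1/UAF1 + cpd, 15 min RT; start w/ Ub-Rho 150nM final; kinetic FL 480/540 nm, 6 reads q60 s. Buffer 50mM HEPES pH 7.8, 0.5mM EDTA, 1mM TCEP, 0.01% Tween-20, 0.1 mg/ml BSA.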

Row | SMILES | activity change, negative = inhibition | Potency
31 | CN(C)CCN(C)CCc1ccc(Cl)c(Cl)c1 | -7.21% (inactive) | 
32 | COC1(CS(=O)c2ccccc2)CCN(CCc2c[nH]c3ccc(F)cc23)CC1 (configuration not stated) | -4.22% (inactive) | 
33 | C#CCN(C)[C@H](C)Cc1ccccc1 | -6.16% (inactive) | 
34 | O=C(O)c1ccc2[nH]cc(CCCCN3CC=C(c4ccccc4)CC3)c2c1 | -2.5% (inactive) | 
35 | C[C@]12CC[C@@H]3c4ccc(O)cc4C[C@@H](CCCCCCCCCS(=O)CCCC(F)(F)C(F)(F)F)[C@H]3[C@@H]1CC[C@@H]2O (some centres not stated) | -13.8% (inactive) | 
36 | COc1cc([C@@H]2c3cc4c(cc3[C@H](O)[C@H]3COC(=O)[C@H]23)OCO4)cc(OC)c1OC |  | inactive
37 | CS(=O)c1ccc(-c2nc(-c3ccc(F)cc3)c(-c3ccncc3)[nH]2)cc1 (configuration not stated) | -11.7% (inactive) | 
